Inconclusive results are not listed. Activity calls are given as the source filed them. The calls were made as follows: active = hit-call score of the fitted dose curve at least 0.9, where 1 is the maximum; inconclusive = response in the unintended direction; inactive = score below 0.9.
target: Luciferin 4-monooxygenase (Photinus pyralis) (UniProt P08659); assay: CCTE_Simmons_QuantiLum_inhib_2: CCTE's Firefly Luciferase Inhibition Assay, Simmons Lab (AID 2283767);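 as to AC50: potency for inhibitors that lower luciferase luminescence relative to DMSO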
Sequence (P08659 whole entry, looked up): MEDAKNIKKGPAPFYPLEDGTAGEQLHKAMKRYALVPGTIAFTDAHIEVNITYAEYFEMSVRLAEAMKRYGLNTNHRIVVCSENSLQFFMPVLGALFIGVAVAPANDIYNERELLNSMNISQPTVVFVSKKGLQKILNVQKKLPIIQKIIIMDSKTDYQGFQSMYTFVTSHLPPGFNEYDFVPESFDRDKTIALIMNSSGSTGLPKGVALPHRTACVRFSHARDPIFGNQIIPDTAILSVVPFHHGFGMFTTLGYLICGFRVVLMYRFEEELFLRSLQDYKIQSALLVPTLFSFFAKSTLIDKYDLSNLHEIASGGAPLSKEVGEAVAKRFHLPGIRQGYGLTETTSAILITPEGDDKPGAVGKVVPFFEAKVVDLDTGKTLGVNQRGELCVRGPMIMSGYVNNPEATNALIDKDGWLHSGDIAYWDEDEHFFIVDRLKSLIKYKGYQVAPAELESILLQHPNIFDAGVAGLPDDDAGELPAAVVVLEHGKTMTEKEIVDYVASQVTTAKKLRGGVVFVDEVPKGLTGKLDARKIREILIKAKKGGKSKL
Description: CCTE_Simmons_QuantiLum_inhib_2 is a biochemical, single-readout assay that uses purified luciferase enzyme in a cell-free assay.Measurements were taken 0.5 hour after chemical dosing in a 384-well plate.CCTE_Simmons_QuantiLum_inhib_2 is the assay component measured from the CCTE_Simmons_QuantiLum_inhib_2 assay. It is designed to make measurements of enzyme activity, a form of enzyme reporter, as detected with bioluminescence signals by Luciferase-coupled Quantilum levels technology. This is a secondary assay to CCTE_Simmons_AUR_TPO to evaluate nonspecific enzyme inhibition.Data from the assay component CCTE_Simmons_QuantiLum_inhib_2 was analyzed at the endpoint, CCTE_Simmons_QuantiLum_inhib_2, in the positive analysis fitting direction relative to DMSO as the negative control and baseline of activity. Using a type of enzyme reporter, measures of enzyme activity for loss-of-signal activity can be used to understand inhibition of firefly luciferase. This is an assay endpoint to indicate nonspecific protein inhibition for comparison to aeid 1508 for thyroperoxidase inhibition. To generalize the intended target to other relatable targets, this assay endpoint is annotated to the oxidoreductase intended target family, where the subfamily is monooxygenase.
Quanti-Lum recombinant luciferase (Promega; Madison, Wisconsin) was diluted to 76.9 ng/ml with 200mM potassium phosphate buffer supplemented with 1 mg/ml bovine serum albumin and 65ul (5ng recombinant luciferase) per well was dispensed into opaque, white 384-well plates (Greiner, BioExpress) using an automated liquid handler (BioTek MicroFlo) with a plastic 5 ul tubing cassette. Test compounds were administered using the HDRT as described earlier to achieve a 0.5% final DMSO concentration. Microplates were incubated at 37C in the dark for 30min to mimic the AUR-TPO assay conditions. Luciferase detection reagent (25 ul per well; 9.2 mM dithiothreitol, 75uM Coenzyme A, 147uM dATP, 150uM D-luciferin, 8.9 mM Tricine, 297uM (MgCO3)4.Mg(OH)2.5H20, 742uM MgSO4, 27.8uM EDTA, pH 7.8, final assay concentrations) was then added using a BMG Clariostar plate reader equipped with syringe injectors (BMG LabTech; GmbH). Plates were read using a kinetic luminescence protocol (top read) whereby each well was individually injected with luciferase detection reagent immediately prior to measurement. Three biological replicates of technical singles were run for every chemical concentration tested. A titrated range of LUCINH2 served as a positive control on each plate of the luciferase inhibition screening assay. Test chemicals were administered as a titrated series of 8 concentrations from 5 nM up to 87.5 uM [final] for 30 minutes prior to single endpoint detection. Dimethylsulfoxide [DMSO] was used as the vehicle control. Luciferase Inhibitor I [2-(5-(2-Methoxyphenyl)-1,2,4-oxadiazol-3-yl)pyridine] was used as the positive control and was administered as a titrated series of 8 concentrations from 1 nM up to 100 uM [final].

SMILES | outcome | AC50
Cc1c(N(C)CS(=O)(=O)O)c(=O)n(-c2ccccc2)n1C | inactive | 
Nc1ccc(S(=O)(=O)Nc2cnc3ccccc3n2)cc1 | inactive | 
CCCCC(CC)COC(=O)C=Cc1ccc(OC)cc1 (stereo not given) | inactive | 
CCN(CC)CCNC(=O)c1c(C)[nH]c(/C=C2\C(=O)Nc3ccc(F)cc32)c1C | inactive | 
Sc1nc2ccccc2s1 | inactive | 
CCCCC(CC)COC(=O)CS (stereo not given) | inactive | 
Cc1cc(C)c(S(=O)(=O)O)cc1N=Nc1cc(S(=O)(=O)O)c2ccccc2c1O |  | 2.98 µM (active)
Oc1cccc2ccccc12 |  | 29.9 µM (active)
COc1ccc(C(=O)c2ccccc2O)c(O)c1 | inactive | 
CN(C)c1ccc(C(c2ccccc2)c2ccc(N(C)C)cc2)cc1 | inactive | 

Source: PubChem BioAssay (EPA / NIEHS)
